In PubChem BioAssay (NCATS):
Results filed as inconclusive are left out. Active and inactive are the calls of the source. The call rests on the fitted dose curve; in most records, active means well fitted activation curve with a large enough effect; inconclusive means small, poorly fitted or top-dose-only effect; inactive means flat fitted curve, though single readings scatter.

Experiment: Validation screen for small molecules that induce DNA re-replication in SW480 colon adenocarcinoma cells (AID 504364)
Conditions: DNA re-replication phenotype (high-content imaging); series mostly up to 46.1 µM
Description: H Molecular Libraries Probe Production Network [MLPCN]
NIH Chemical Genomics Center [NCGC]
Assay Provider: Melvin DePamphilis, NICHD, NIH
Eukaryotic cells normally restrict genome duplication to once per cell division. When this process is aberrant, DNA re-replication occurs when cells reinitiate DNA replication before the first round of replication is complete. DNA re-replication induces the DNA damage response, arrests cell proliferation, and triggers apoptosis. The cell cycle components cyclin A, Cdt-1, Cdc6 and geminin are critical regulators of this process and their misregulation results in DNA re-replication in normal and cancer cells. To identify compounds that induce re-replication in normal cells, an image-based assay was used to measure DNA content of nuclei, as detected by the fluorescent DNA binding dye, Hoechst. Cell nuclei were imaged by a fluorescence scanning plate imager and compounds that induce DNA re-replication were identified by the increase of nuclei with elevated fluorescence intensity.#
For screening, 250 cells in 5 uL/well were dispensed into black clear 1536-well plates (Aurora) using a solenoid-based dispenser. Following transfer of 23 nL compound or DMSO vehicle by a pin tool, the plates were incubated 48 hr at 37 C and 5% CO2. After addition of 1 uL/well Hoescht stain, the plates were incubated 40 min at 37 C, 5% CO2 and total intensity of fluorescent objects (nuclei) were enumerated by an Acumen Explorer Ex3 (TTP LabTech) fluorescence scanning plate imager (405 nm excitation, 500-530 nm emission).
Keywords: NIH Roadmap, MLPCN, MLI, MLSMR, qHTS, NCGC, DNA replication, cancer

Question: For `O=[N+]([O-])c1ccc(-c2nc(-c3ccc(F)cc3)c(-c3ccncc3)[nH]2)cc1`, which outcome is on record?
Answer: inactive

Question: Which outcome does the source give for `CC(C)N(CCC(=O)c1ccc2ccccc2c1)Cc1ccccc1` here?
Answer: inactive

Question: Which outcome does the source give for `Cn1cnc2c(NCc3ccccc3)nc(NCCO)nc21` here?
Answer: inactive

Question: With `COc1cccc2c1[C@@H]1CN(CCCCn3c(=O)[nH]c4c(sc5ncc(-c6ccccc6)nc54)c3=O)C[C@@H]1CO2` as the compound, how does the outcome read?
Answer: inactive

Question: Which outcome does the source give for `COc1ccccc1N1CCN(CCN2C(=O)CC3(CCCC3)CC2=O)CC1` here?
Answer: inactive

Question: Which outcome does the source give for `O=C1NC(c2cccc([N+](=O)[O-])c2)=CCN1c1ccccc1O` here?
Answer: inactive

Question: For `C[C@]12CCC(=O)C=C1CC[C@@H]1[C@@H]2[C@@H](O)C[C@@]2(C)[C@H]1CC[C@]2(O)C(=O)COC(=O)CCC(=O)O`, which outcome is on record?
Answer: inactive

Question: For `C[N+](C)(C)CCO`, which outcome is on record?
Answer: inactive

Question: Which outcome does the source give for `NC(N)=NCCCCN=C(N)N` here?
Answer: inactive

Question: Which outcome does the source give for `Brc1ccc([C@H]2CN3CCSC3=N2)cc1` here?
Answer: inactive
